A number with no mark means an inactive call.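 The calls were made as follows: active = AUC reduced over 20% with Padj below 0.05 in at least 2 of 3 replicates; inactive = otherwise.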
Columns and labels:
Assay in all cases: growth AUC relative to DMSO control (median of replicates) (fraction); higher = more growth (less inhibition), active = hit call of the paper
Conditions in all cases: 20 µM; 24 h
[1] = system: Akkermansia muciniphila
In short: (§1)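 Gut bacterial monocultures were grown anaerobically at 37 °C in mGAM, starting at OD600 0.05, with 20 µM compound (1% DMSO) in round-bottom 96-well plates under pierced gas-permeable seals. OD600 was read hourly for 24 h. Area under the growth curve (minimum OD set to 0) was normalised to the plate median of DMSO controls, or to row and column medians on the industrial chemical plate. The value is the median of three biological replicates grown on separate days.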

[2] = system: Bacteroides caccae
In short: as §1

[3] = system: Bacteroides clarus
In short: as §1

[4] = system: Bacteroides dorei
In short: as §1

[5] = system: Bacteroides stercoris
In short: as §1

[6] = system: Bacteroides thetaiotaomicron
In short: as §1

[7] = system: Bacteroides uniformis
In short: as §1

[8] = system: Bifidobacterium longum subsp. longum
In short: as §1

[9] = system: Clostridium difficile
In short: as §1

[10] = system: Collinsella aerofaciens
In short: as §1

[11] = system: Coprococcus comes
In short: as §1

[12] = system: Escherichia coli ED1a
In short: as §1

[13] = system: Escherichia coli IAI1
In short: as §1

[14] = system: Eubacterium rectale
In short: as §1

[15] = system: Fusobacterium nucleatum subsp. animalis
In short: as §1

[16] = system: Lactobacillus gasseri
In short: as §1

[17] = system: Lactobacillus paracasei
In short: as §1

[18] = system: Odoribacter splanchnicus
In short: as §1

[19] = system: Parabacteroides distasonis
In short: as §1

[20] = system: Parabacteroides merdae
In short: as §1

Row | SMILES | growth AUC [1] | growth AUC [2] | growth AUC [3] | growth AUC [4] | growth AUC [5] | growth AUC [6] | growth AUC [7] | growth AUC [8] | growth AUC [9] | growth AUC [10] | growth AUC [11] | growth AUC [12] | growth AUC [13] | growth AUC [14] | growth AUC [15] | growth AUC [16] | growth AUC [17] | growth AUC [18] | growth AUC [19] | growth AUC [20]
1 | O=C(O)COc1cc(N2C(=O)C3=C(CCCC3)C2=O)c(F)cc1Cl | 0.82 | 0.999 | 0.98 | 0.968 | 1.08 | 0.975 | 1.05 | 1.04 | 1.02 | 0.967 | 1.01 | 1.01 | 1 | 1.03 | 1.02 | 0.967 | 1.05 | 1.03 | 1.03 | 1.04
2 | CCCCOCN(C(=O)CS(=O)(=O)[O-])c1c(CC)cccc1CC.[Na+] | 0.979 | 0.997 | 0.997 | 1.01 | 0.923 | 0.934 | 1.03 | 1.07 | 1.02 | 1.01 | 0.957 | 0.973 | 0.991 | 0.975 | 0.947 | 0.914 | 0.957 | 0.938 | 1 | 0.962
3 | CC(C)COC(=O)COc1cc(Cl)c(Cl)cc1Cl | 0.952 | 0.864 | 0.993 | 0.971 | 1.15 | 0.978 | 1.01 | 1.03 | 1 | 0.91 | 1 | 1.01 | 0.998 | 1.02 | 1.01 | 0.91 | 1.08 | 0.969 | 0.971 | 0.946
4 | CN(C)C(=O)Nc1ccccc1 | 0.854 | 1.03 | 0.981 | 1 | 1.07 | 0.994 | 0.978 | 1.01 | 1.01 | 0.984 | 0.965 | 0.951 | 0.978 | 0.978 | 0.961 | 1.03 | 0.949 | 1.04 | 1.05 | 1.02
5 | FC(F)(F)c1cccc(C(c2ccccc2)(c2ccccc2)n2cncn2)c1 | 0.852 | 0.02 (active) | 0.93 | 0.92 | 0.892 | 0.869 | 0.877 | 0.948 | 1.04 | 0.924 | 0.713 | 0.975 | 0.959 | 0.646 (active) | 0.899 | 0.851 | 1.11 | 1.03 | 0.842 | 0.619 (active)
6 | Oc1cccc2ccccc12 | 1 | 1.04 | 1 | 0.987 | 0.943 | 0.993 | 0.976 | 0.999 | 0.98 | 0.959 | 0.96 | 0.994 | 0.982 | 0.957 | 0.988 | 0.976 | 1.02 | 0.975 | 0.983 | 0.997
7 | COC(=O)c1ccc(C(F)(F)F)nc1S(=O)(=O)[N-]C(=O)Nc1nc(OC)cc(OC)n1.[Na+] | 0.963 | 1.01 | 0.997 | 1.01 | 0.908 | 0.993 | 0.978 | 0.938 | 1.05 | 1.03 | 0.979 | 0.983 | 0.966 | 0.961 | 0.965 | 0.986 | 0.921 | 1.07 | 1 | 0.974
8 | CC(C)c1nn(C(=O)NC(C)(C)C)c(=O)n1N | 0.95 | 1.04 | 0.976 | 1.02 | 1.08 | 0.976 | 1 | 0.999 | 1 | 1.05 | 1.02 | 1.02 | 1.02 | 0.971 | 0.994 | 1.07 | 1.02 | 1 | 1 | 1.02
9 | COc1cc(OC)nc(Sc2cccc3c2C(=O)OC3C)n1 (stereo not given) | 0.871 | 1.01 | 0.989 | 1.04 | 1.06 | 0.974 | 0.97 | 0.974 | 0.998 | 1.03 | 1 | 0.984 | 0.999 | 1.02 | 0.965 | 1.06 | 1 | 1.09 | 0.904 | 0.968
10 | Cc1cccc(C)c1N(C(=O)CCl)C1CCOC1=O (stereo not given) | 1.05 | 0.802 | 0.993 | 0.971 | 1.1 | 0.647 (active) | 0.894 | 1.04 | 0.966 | 0.959 | 0.889 | 0.963 | 1.01 | 1.09 | 1.02 | 0.953 | 1.01 | 0.408 | 0.99 | 0.981
11 | COc1cc(OC)nc(NC(=O)NS(=O)(=O)c2c(Cl)nc3ccccn23)n1 | 1.06 | 1.02 | 1 | 1.02 | 1.1 | 1 | 1.02 | 1.02 | 1 | 1.03 | 0.981 | 1.01 | 1.01 | 1.01 | 1.13 | 1.06 | 1.11 | 0.984 | 1.02 | 1.04
12 | Cc1nc(C(F)(F)F)c(C(=O)Nc2c(Br)cc(OC(F)(F)F)cc2Br)s1 | 1.05 | 0.984 | 0.98 | 0.946 | 1.06 | 0.945 | 0.986 | 1 | 1.03 | 1.01 | 1.06 | 1.02 | 1.02 | 0.852 | 1.09 | 1.15 | 1.1 | 0.942 | 0.944 | 1
13 | Cc1nn(C)c(F)c1C(=O)Nc1ccccc1C(C)CC(C)C (stereo not given) | 0.94 | 0.97 | 0.959 | 0.988 | 1.04 | 0.968 | 0.947 | 0.992 | 0.982 | 1.02 | 0.985 | 1.02 | 1.01 | 0.932 | 0.977 | 1.03 | 0.97 | 0.899 | 0.96 | 0.946
14 | CCOC(=O)[C@@H](C)Oc1ccc(Oc2nc3ccc(Cl)cc3o2)cc1 | 0.975 | 0.971 | 0.966 | 0.983 | 1.03 | 1.01 | 0.929 | 1 | 1.03 | 1.02 | 1.01 | 1.03 | 1 | 0.876 | 1.02 | 0.991 | 1.03 | 1.09 | 0.999 | 0.971
15 | CCCCCC(C)OC(=O)COc1ccc(Cl)c2cccnc12 (stereo not given) | 1.01 | 0.887 | 0.956 | 0.945 | 1.03 | 0.889 | 0.915 | 0.953 | 0.934 | 0.853 | 0.795 (active) | 0.933 | 0.989 | 0.177 (active) | 1.01 | 0.865 | 0.925 | 1 | 0.741 (active) | 0.943
16 | Cc1ccc2c(c1)[C@H](Nc1nc(N)nc(C(C)F)n1)[C@@H](C)C2 (stereo not given in full) | 0.985 | 1 | 0.969 | 0.989 | 1.08 | 0.975 | 0.948 | 1.03 | 0.998 | 1.01 | 0.968 | 1.03 | 1.02 | 0.91 | 0.857 | 0.982 | 0.986 | 0.902 | 1.09 | 0.972
17 | COC(=O)c1c(Cl)c(Cl)c(C(=O)OC)c(Cl)c1Cl | 0.846 | 1.04 | 0.985 | 1.02 | 0.88 | 1.02 | 0.994 | 0.953 | 1.07 | 0.986 | 1.05 | 0.979 | 0.995 | 1.16 | 0.963 | 0.974 | 0.982 | 1.1 | 0.979 | 1.01
18 | N#CC(=NOCC1OCCO1)c1ccccc1 | 1.03 | 0.834 | 0.992 | 0.963 | 1.06 | 0.981 | 0.96 | 1.06 | 1.02 | 0.936 | 1.01 | 0.971 | 0.982 | 1.06 | 0.99 | 0.962 | 1.01 | 1.11 | 0.981 | 0.931
19 | COCCCNc1nc(NC(C)C)nc(SC)n1 | 0.847 | 0.981 | 0.976 | 0.989 | 0.977 | 0.957 | 0.982 | 0.985 | 0.963 | 0.993 | 0.963 | 1.01 | 0.986 | 0.914 | 0.904 | 1.04 | 0.943 | 0.954 | 1.01 | 0.992
20 | CCOc1ccc2c(c1)C(C)=CC(C)(C)N2 | 0.9 | 1.04 | 1 | 1 | 1.01 | 0.995 | 1.01 | 1.03 | 1.02 | 1.02 | 1.03 | 1.03 | 0.986 | 1.06 | 1.03 | 0.992 | 1.02 | 1.07 | 0.97 | 1.01
21 | CC(CNC(=S)[S-])NC(=S)[S-].[Zn+2] (mixture of isomers) | 1.05 | 0.937 | 1.02 | 1 | 1.12 | 1.01 | 1.03 | 0.975 | 1 | 0.999 | 1.04 | 0.997 | 0.983 | 1.15 | 1.08 | 0.956 | 1.14 | 0.945 | 1.01 | 1.02
22 | O=C(O)Cc1c(Cl)ccc(Cl)c1Cl | 0.95 | 1 | 0.99 | 1.02 | 0.951 | 1 | 0.993 | 1.04 | 1 | 1 | 0.959 | 0.947 | 0.999 | 0.96 | 0.928 | 1.06 | 1.03 | 0.946 | 1.05 | 1.01
23 | O=[N+]([O-])c1ccc(O)cc1 | 1.02 | 1.01 | 0.994 | 1.01 | 1.11 | 1.02 | 1.01 | 0.96 | 1.02 | 1.05 | 0.973 | 1.01 | 0.994 | 0.994 | 0.979 | 0.985 | 0.987 | 1.01 | 0.99 | 0.99
24 | Nc1nc2ccccc2[nH]1 | 1.06 | 0.96 | 1.01 | 0.911 | 1.01 | 1.02 | 0.94 | 1.03 | 0.973 | 0.943 | 0.971 | 0.976 | 0.986 | 1.08 | 0.932 | 0.883 | 0.969 | 0.942 | 0.615 | 0.933
25 | CCSc1nc(NC(C)C)nc(NC(C)C)n1 | 0.919 | 1.01 | 0.923 | 0.983 | 0.88 | 0.863 | 0.948 | 0.984 | 1.03 | 0.995 | 0.984 | 1.01 | 0.982 | 0.787 | 0.91 | 1.03 | 0.896 | 0.968 | 1 | 0.91
26 | NC(=S)Nc1cccc2ccccc12 | 0.997 | 0.892 | 0.991 | 0.835 | 0.978 | 0.945 | 0.951 | 1.06 | 0.896 | 0.909 | 0.974 | 0.96 | 0.959 | 1.03 | 0.924 | 0.888 | 0.946 | 0.983 | 1.05 | 0.915
